Data published in article PMC4336329 (PLoS ONE, 2015).
Out of some 310,000 compounds screened, about 14,000 (4.5%) showed an effect of 50% or more. Effects have a minus sign here. Shown is part of a subset that was picked to be rich in strong results.

target: human ether-à-go-go-related gene (hERG) potassium channel (human, UniProt Q12809); assay: primary screen, population patch clamp on CHO cells stably expressing hERG; higher = less effect of the substance
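Note: peak tail current of the secondary pulse compared with the same well before compound.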

Sequence of human ether-à-go-go-related gene (hERG) potassium channel (Q12809 whole entry, looked up): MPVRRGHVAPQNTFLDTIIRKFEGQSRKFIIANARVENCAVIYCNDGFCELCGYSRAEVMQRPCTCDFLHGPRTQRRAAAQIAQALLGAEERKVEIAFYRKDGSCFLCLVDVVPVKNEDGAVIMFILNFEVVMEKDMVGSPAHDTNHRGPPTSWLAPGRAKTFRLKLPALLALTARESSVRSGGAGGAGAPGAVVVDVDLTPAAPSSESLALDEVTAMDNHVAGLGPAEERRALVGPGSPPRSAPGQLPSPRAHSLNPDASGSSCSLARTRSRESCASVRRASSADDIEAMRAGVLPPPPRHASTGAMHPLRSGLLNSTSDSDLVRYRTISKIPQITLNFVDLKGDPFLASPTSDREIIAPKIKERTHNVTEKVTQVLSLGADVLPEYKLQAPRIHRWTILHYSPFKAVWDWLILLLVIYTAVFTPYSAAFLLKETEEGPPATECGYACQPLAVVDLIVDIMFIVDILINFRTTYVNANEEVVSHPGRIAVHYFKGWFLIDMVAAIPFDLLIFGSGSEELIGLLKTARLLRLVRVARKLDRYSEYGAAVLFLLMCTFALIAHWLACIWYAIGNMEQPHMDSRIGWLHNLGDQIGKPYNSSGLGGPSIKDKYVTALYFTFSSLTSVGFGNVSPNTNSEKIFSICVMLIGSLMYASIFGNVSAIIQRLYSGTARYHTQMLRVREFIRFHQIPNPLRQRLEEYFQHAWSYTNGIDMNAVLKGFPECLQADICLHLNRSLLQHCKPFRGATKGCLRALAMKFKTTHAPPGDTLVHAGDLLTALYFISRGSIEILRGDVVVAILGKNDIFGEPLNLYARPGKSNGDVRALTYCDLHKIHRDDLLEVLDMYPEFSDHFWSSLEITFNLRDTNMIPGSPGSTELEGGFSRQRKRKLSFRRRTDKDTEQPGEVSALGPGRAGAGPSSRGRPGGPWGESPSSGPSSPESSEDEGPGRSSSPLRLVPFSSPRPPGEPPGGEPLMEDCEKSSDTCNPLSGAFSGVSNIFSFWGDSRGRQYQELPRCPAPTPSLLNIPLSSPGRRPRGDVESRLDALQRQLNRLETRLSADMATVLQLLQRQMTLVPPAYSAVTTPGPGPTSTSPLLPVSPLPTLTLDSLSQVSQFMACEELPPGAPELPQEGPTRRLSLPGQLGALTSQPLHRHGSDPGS

Structure (SMILES)	hERG current change (%, negative = inhibition) at 10uM [%]
CCc1ccc(OCC(O)CN2CCN(c3ccc(OC)cc3)CC2)cc1.Cl (stereo not drawn)	-49.3
CCC(C)N1C(=O)C2C(C(=O)Nc3cccc(OC)c3)C3C=CC2(O3)C1C(=O)NC1CCCCC1C (stereo not drawn)	-6.83
O=C(/C=C/c1cccs1)N1CCN(Cc2ccc3c(c2)OCO3)CC1	-47.9
O=C(OCC(=O)N1CCN(C(=O)c2ccco2)CC1)c1ccccc1C(=O)c1ccccc1	-34
CCOC(=O)C1(CCOc2ccccc2)CCN(Cc2ccccc2OC)CC1	-71.4
Cc1cccc(C(=O)NCCC(=O)Nc2ccc(C#N)cc2)c1	-0.169
Cc1ccc(NC(=S)N2CCC(O)CC2)c(C)c1	16.3
O=C(C1=C[C@@H](c2ccc(C(F)(F)F)cc2)C[C@@H](OCCCCO)O1)N1CCN(Cc2ccccc2)CC1	-60.6
O=C(Nc1ccccc1N1CCCCC1)c1cccc([N+](=O)[O-])c1	9.03
O=C(c1ccc([N+](=O)[O-])cc1[N+](=O)[O-])n1cnc2ccccc21	-16.4
CCCCCc1cc(=O)oc2c(C(CCN(CC)CC)c3ccc(OC)cc3)c(OC)cc(OC)c12 (stereo not drawn)	-55.2
C/C(=N\NC(=O)CNC(=O)c1ccc2c(c1)OCCO2)c1ccco1	10.7
Cc1nc2nc(-c3ccc(Cl)cc3)nn2c(C)c1Cl	8.82
CCN(CC)CCCOC(=O)C(OC)(c1ccccc1)c1ccccc1.Cl	-27.9
CCOc1ccc(Br)cc1C1C(C(=O)OC)=C(N)Oc2cc(N(C)C)ccc21 (stereo not drawn)	21.4
N#C/C(=C\c1cccnc1)C(=O)Nc1ccccc1	4.04
COc1ccc(CN(C)C(=O)Cc2ccc(S(=O)(=O)N3CCOCC3)s2)cc1OC	7.58
COCCCn1c(-c2ccco2)nc2ccccc2c1=O	-16
O=C(CCc1nnc2n(Cc3ccc(Cl)cc3)c(=O)c3ccccc3n12)NCCN1CCCC1	-75.8
Cc1cc(C(=O)N2CCOCC2)ccc1[N+](=O)[O-]	9.19
O=C(O)C(=O)O.O=C(c1ccncc1)N1CCN(C2CCCCC2)CC1	-23.4
COc1ccc(NC(=O)NCCCN2CCC(Cc3ccccc3)CC2)cc1	-77.5
CC(C)c1ccc(NC(=O)C(c2ccc3c(c2)OCO3)N2CCN(C(=O)c3ccco3)CC2)cc1 (stereo not drawn)	-25
CN(C)S(=O)(=O)c1ccc2c(c1)Cc1cc(S(=O)(=O)N(C)C)ccc1-2	20.1
CC(C)CNC(=O)COc1ncnc2sccc12	-37.4
CCn1cc(C(=O)NCCCOC)c(=O)c2cc(S(=O)(=O)N(C)C3CCCCC3)ccc21	-23

Structure (SMILES)	hERG current change (%, negative = inhibition) at 10uM [%]
Cc1ccc(C(=O)CSc2nnnn2C(C)C)c(C)c1	-3.38
Cc1cccc(NC(=O)[C@H](Cc2ccccc2)NC(=O)[C@@H]2Cc3ccccc3CN2)c1	-0.0161
CCN1CCN(C(c2cccs2)C(C)NC(=O)CC(C)C)CC1 (stereo not drawn)	-6.37
Cc1cc(C)nc(/N=C(\N)Nc2ccc([N+](=O)[O-])cc2)n1	-25
CC(Oc1ccc(Br)cc1)C(=O)Nc1cc(S(=O)(=O)N2CCOCC2)ccc1N1CCCC1 (stereo not drawn)	-5.62
Cc1cc(Nc2c(C)n(C)n(-c3ccccc3)c2=O)n2c(nc3cc(F)c(F)cc32)c1C#N	19.2
CC1CC(C)CN(C(=S)SCc2nc(N)nc(Nc3ccccc3)n2)C1 (stereo not drawn)	-6.04
COc1ccc(N2CCN(C(=O)c3cc([N+](=O)[O-])ccc3N3CCN(CCO)CC3)CC2)cc1	-24.6
CCOC(=O)C1=C(C)NC(=S)NC1c1ccc(OCC(=O)N2CCCCCC2)c(OC)c1 (stereo not drawn)	14.2
CCOC(=O)N1CCN(CC(=O)Nc2ccc(C)cc2)CC1	-63.2
CC1(C)Cc2nc3oc4c(=O)n(CC(=O)Nc5ccccc5)cnc4c3cc2CO1	5.24
Cc1cccc(CC(=O)N2CCC(N3CCC(C(=O)N4CCOCC4)CC3)CC2)c1	0.701
O=C(Nc1ccc(Br)cc1)NC1CCCCCCC1	2.29
Cc1ccc(S(=O)(=O)Nc2c(C)nc3nc(C)[nH]n3c2=O)c(C)c1	10.3
CCCn1c(CC)nc([N+](=O)[O-])c1Sc1ccc(C)cc1	-0.08
Clc1ccc(-c2[nH]ncc2N=Nc2ccccc2)cc1	15.3
CCOc1ccc(C(=O)N2CCN(c3cccc(Cl)c3)CC2)cc1	-73.7
COc1ccccc1CNC(=O)COC(=O)c1ccc(C)s1	3.82
CC1CCN(C(C)C(=O)Nc2cc(S(=O)(=O)N3CCCCC3)ccc2Cl)CC1 (stereo not drawn)	-18.3
CC(C)Oc1cccc(-c2cc(C(=O)NN3CCOCC3)c3ccccc3n2)c1	-60.8
O=C(Nc1ccc(Cl)cn1)c1ccc(-c2ccc(Cl)c(Cl)c2)o1	10.1
CCOc1ccc2ncc(S(=O)(=O)c3ccccc3)c(N3CCN(c4ccc(OC)cc4)CC3)c2c1	-10.9
COc1ccc(CNC(=O)c2cccc3c2C(=O)N(CC2CCCO2)C3)cc1 (stereo not drawn)	-34.5
Cc1ccc2[nH]c(=O)c(CN(CCCN3CCOCC3)C(=O)Nc3cccc(Cl)c3)cc2c1	-32.4
COc1ccc(C)cc1NC(=O)C(NCC1CCCO1)c1ccccc1 (stereo not drawn)	-51.4
